# Bioassay records (PubChem)
# Chlamy TAG – inducers of triacylglycerol accumulation in Chlamydomonas reinhardtii algae. Chlamydomonas reinhardtii TAG, Nile Red fluorescence, 72 h. calls only at 10 µM (by protocol). 0.84% of 44,000 active; call rule not given here;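 further: hits raise Nile Red signal meaning more stored TAG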
# The depositor's hits bear a star; i = inactive; + = active, no number. Shown is part of a subset that was picked to be rich in hits.
SMILES,Chlamy TAG
CC1CCC(N2CCN(c3ncccn3)CC2)C1 (stereo not given),i
O=[N+]([O-])c1ccccc1-c1ccc(CN2CCCCCC2)o1,i
Clc1cccc(Cl)c1SCCc1ccccn1,i
Cc1cc(Cl)ccc1OCC(O)CN1CCN(C)CC1 (stereo not given),+
CC(C(=O)NCc1ccc(Cl)cc1)N(c1ccccc1)S(C)(=O)=O (stereo not given),+
O=[N+]([O-])c1ccc(CN2CCN(Cc3cc(Br)ccc3O)CC2)cc1,+
Cn1c(SCC(=O)Nc2ccc(Br)cc2)nnc1-c1cccc(N)c1,i
O=C(Nc1ccncc1)c1cccc(I)c1,i
COc1ccc(CN2CCC(C(=O)NCCc3ccccc3)CC2)cc1OC,i
COc1ccc(NC(=O)c2ccc(-c3ccc(Cl)cc3)o2)cc1OC,i
CC1CCCN(C(=O)COc2ccc(Cl)cc2)C1 (stereo not given),+
COc1ccc(NC(=O)CCC2CCCCC2)c(OC)c1,i
Cc1cc(Oc2ccc([N+](=O)[O-])cc2)nc(NCc2ccccc2)n1,i
O=C(Nc1ccccc1C(=O)NCc1ccccc1)c1ccc(F)cc1,+
Cc1cc(Br)cc(C)c1NC(=O)c1ccccc1,i
N#C/C(=C/c1ccc(F)cc1)c1nc(-c2ccccc2)cs1,i
Nn1c(SCC(=O)Nc2ccccc2F)nnc1-c1ccc(Cl)cc1Cl,i
Cc1ccc(C)n1-c1ccc2ncccc2c1,i
CS(=O)(=O)N1CCN(C2C3CC4CC(C3)CC2C4)CC1 (stereo not given),+
C=CCc1ccccc1OCCCCN1CCOCC1,i
CN(C)c1ccc2c(c1)OC(N)=C(C#N)C2c1ccc(F)c(Br)c1 (stereo not given),i
C=CCc1cc(C)ccc1OCCCCN1CCN(C)CC1,i
O=C(COc1ccc(Cl)cc1Br)NCCN1CCOCC1,i
O=C1CC(N2CCSCC2)C(=O)N1c1ccc(Cl)cc1 (stereo not given),i
O=C(Nc1ccc2oc(-c3ccncc3)nc2c1)c1ccccc1,i
SMILES,Chlamy TAG
Cc1ccccc1OCCOCCN1CCN(C)CC1,i
O=C(O)C1CCCCC1C(=O)Nc1nc(-c2ccc([N+](=O)[O-])cc2)cs1 (stereo not given),i
c1ccc(N2CCN(Cc3ccsc3)CC2)cc1,+
O=C1CC(N2CCN(C/C=C/c3ccccc3)CC2)C(=O)N1c1ccc(Br)cc1 (stereo not given),i
O=C(COc1ccc(Cl)cc1)N1CCN(c2cccc(Cl)c2)CC1,i
CCNCCNc1ccc([N+](=O)[O-])cc1,i
CN1CCCN(Cc2ccc(-c3ccccc3[N+](=O)[O-])o2)CC1,i
COc1ccccc1N1CCN(C2CCN(Cc3cccc(C)c3)CC2)CC1,+
CCSc1ccc(C(=O)Nc2ccc(Cc3ccncc3)cc2)cc1[N+](=O)[O-],+
Clc1ccc(CN2CCCCCCC2)cc1,i
COc1ccc(NC(=O)c2cccc(Cl)c2Cl)c(OC)c1,i
O=C(Cc1ccc(Cl)cc1)Nc1ccc(N2CCN(C(=O)c3ccccc3)CC2)cc1,i
Cc1c(C(=O)Nc2ccncc2)cccc1[N+](=O)[O-],i
O=C(CN1CCCCC1)Nc1ccccc1NC(=O)CN1CCCCC1,i
O=C(CCC1CCCCC1)NCc1ccc2c(c1)OCO2,i
c1cc(CN2CCOCC2)cs1,i
CCCCOc1ccc(CN2CCN(c3ccc([N+](=O)[O-])cc3)CC2)cc1,+
COc1cc(CN2CCN(c3ccc(F)cc3)CC2)cc2c1OCO2,i
O=C(COc1ccc(Br)cc1Cl)NCc1ccccc1,i
CCC(C)c1ccccc1NC(=O)Cc1ccc(Cl)cc1 (stereo not given),i
Clc1cc(Br)ccc1OCCN1CCOCC1,i
O=C(Nc1cccc(I)c1)c1ccccc1[N+](=O)[O-],i
COc1ccc(CN(C)C2CCCCC2)cc1C,+
Cc1ccc(OCCCN2CCOCC2)cc1C,i
O=C(Nc1cccc2cccnc12)[C@@H]1C2C=CC(C2)[C@@H]1C(=O)O (stereo not given in full),i
SMILES,Chlamy TAG
Oc1ccc(Br)cc1CN1CCN(CC2CC3C=CC2C3)CC1 (stereo not given),+
CN1C(=O)c2ccc(NC(=O)c3sc4ccccc4c3Cl)cc2C1=O,i
COc1ccc(OC)c(CN2CCN(Cc3cc(OC)c(OC)c(OC)c3)CC2)c1,i
CSc1nc(C)cc(-n2cc(Br)c(=O)[nH]c2=O)n1,i
CCCNC1=C(N(C(C)=O)c2cccc(F)c2)C(=O)c2ccccc2C1=O,i
CN(C)CCNCC12CC3CC(CC(C3)C1)C2,i
Cc1ccc(C(=O)Nc2ccc(NC(=O)C(=O)O)cc2)o1,i
C[n+]1sc(Nc2ccccc2)nc1-c1ccccc1,i
COc1ccccc1CNS(=O)(=O)c1ccccc1[N+](=O)[O-],i
C1=CC2CC1CC2CN1CCN(c2ccccc2)CC1 (stereo not given),+
CC1=C(C)CC(C(=O)Nc2sc3c(c2C(N)=O)CCC3)C(C(=O)O)C1 (stereo not given),i
COc1ccc(S(=O)(=O)N(CC(=O)Nc2ccccc2F)c2cc(C)cc(C)c2)cc1OC,i
CS(=O)(=O)N(CC(=O)Nc1ccc(F)cc1F)c1cccc(Cl)c1Cl,i
CN1CCN(CCC(=O)Nc2ccccc2)CC1,i
C=CCSc1nnc2n(-c3ccccc3)c(=O)c3c4c(sc3n12)CCCC4,i
CC(C)NC(=O)c1ccccc1NC(=O)c1ccc(F)cc1,i
C=CCc1ccccc1OCC(O)CN1C(C)CCCC1C (stereo not given),i
Cc1ccccc1C(=O)Nc1cccc(NC(=O)c2ccc(C)c([N+](=O)[O-])c2)c1,i
COc1ccccc1C(=O)Nc1ccc(N2CCCC2)c(Cl)c1,i
CCc1ccccc1N(CC(=O)N1CCN(c2ccc(OC)cc2)CC1)S(C)(=O)=O,i
NCCSC1CC(=O)N(c2cccc(Cl)c2)C1=O (stereo not given),i
COc1ccc(C(=O)Nc2ccc(F)cc2)cc1I,i
c1cc2c(cc1CN1CCOCC1)OCO2,i
Cc1cccc(OCCN2CCOCC2)c1C,i
O=C(c1ccccc1)c1ccc(OCCCCn2ccnc2)cc1,+
SMILES,Chlamy TAG
C=CCN=C(CCC)C1=C(O)CC(C)(C)CC1=O,i
CC(C)NC(=O)C(=O)Nc1ccccc1,i
O=C(CN1C(=O)C2C3CCC(C3)C2C1=O)Nc1ccc(Br)c(Cl)c1 (stereo not given),i
COc1cccc(CN(C)C2CCN(C)CC2)c1,i
CCN1CCN(CC(O)COCCC23CC4CC(CC(C4)C2)C3)CC1 (stereo not given),+
Cc1cc(F)c(F)cc1C(=O)N1CCCCC1,i
CN1CCC(N(C)Cc2cccc(Oc3ccccc3)c2)CC1,+
O=S(=O)(c1ccc(F)cc1)N1CCCC1,i
CCCC(=O)Nc1cc(OC)c(Cl)cc1OC,i
COc1ccc(CC(=O)Nc2ccccc2Cl)cc1,i
Cc1ccc(C(C)C)cc1OCCCCN1CCOCC1,+
O=C(Nc1ccccc1C(=O)Nc1ccc([N+](=O)[O-])cc1)c1ccccc1,i
O=C(NS(=O)(=O)c1ccccc1)c1ccccc1Cl,i
CN1CCN(CCCOc2ccc(Cl)cc2C(C)(C)C)CC1,i
